Among the data in PubChem BioAssay (Tox21) are activity, negative = inhibition and Potency values, retold here.

Inconclusive results are not listed. Where a call stands in place of a potency, no number is given. Values without a mark were called inactive. Activity calls are given as the source filed them. Calls come from the whole dose curve.

The assay deals with Muscarinic acetylcholine receptor M1 (Homo sapiens) (UniProt P11229). Put plainly: Cholinergic receptor muscarinic 1 (CHRM1) small molecule antagonists, cell-based qHTS assay (AID 1963588). Note: nearly all actives have a fitted effect of over 40% in size. The following applies: CHRM1-CHO antagonist mode, calcium flux fluorescence; series mostly up to 61.5 µM. The text has this: National Center for Advancing Translational Sciences [NCATS]
Muscarinic acetylcholine receptor M1 (Homo sapiens), sequence (P11229 whole entry, looked up): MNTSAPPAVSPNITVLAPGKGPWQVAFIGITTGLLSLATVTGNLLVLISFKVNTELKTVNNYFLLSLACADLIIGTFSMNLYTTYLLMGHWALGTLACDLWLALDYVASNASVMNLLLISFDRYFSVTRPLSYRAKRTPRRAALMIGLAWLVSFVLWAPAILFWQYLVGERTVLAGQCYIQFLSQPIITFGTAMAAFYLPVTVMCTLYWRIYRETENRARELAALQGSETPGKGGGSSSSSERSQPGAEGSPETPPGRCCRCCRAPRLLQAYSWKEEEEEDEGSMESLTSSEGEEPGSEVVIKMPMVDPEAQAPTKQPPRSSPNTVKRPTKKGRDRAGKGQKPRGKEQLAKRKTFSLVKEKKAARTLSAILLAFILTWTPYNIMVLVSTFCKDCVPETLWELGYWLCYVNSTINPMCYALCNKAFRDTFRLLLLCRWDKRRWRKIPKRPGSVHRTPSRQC
Division of Preclinical Innovation [DPI]
U.S. Environmental Protection Agency [EPA]
National Institutes of Environmental Health Sciences [NIEHS]
National Toxicology Program [NTP]
U.S. Food and Drug Administration [FDA]
The CHRM1 is a muscarinic receptor. This receptor plays a crucial role in learning and memory processes and has long been identified as a promising therapeutic target for the improvement of cognitive decline in Alzheimer's disease (AD). The CHRM1-CHO cell line stably expressing human muscarinic acetylcholine receptor M1 (CHRM1) can be used for screening agonists and antagonists of interactions between CHRM1 and its ligands. The CHRM1-CHO Calcium Flux Assay is a homogeneous fluorescence-based assay for detecting the intracellular calcium level using FDSS kinetic plate reader system.
Tox21 Assay Protocol Summary:
CHRM1-CHO cells were dispensed at 1000 cells/3uL/well in 1536-well black-clear bottom plates using a Multidrop Dispenser. After the assay plates were incubated at a 37 C/5% CO2 incubator for 18 h, 3 uL of Dye Loading Buffer was transferred to the assay plate by a Flying Reagent Dispenser. The assay plates were incubated at 37 C for 1h. For antagonist mode, 23 nL of compounds dissolved in DMSO, positive controls or DMSO only was transferred to the assay plate by a pin tool. After 5 min incubation at room temperature, 1.5 uL of acetylcholine at 50nM was added to each well. The fluorescence intensity in the plates was measured using FDSS 7000EX kinetic plate reader for 3 min at 1 sec intervals. Each test compound was measured at 15 concentrations in three independent runs.
On to `O=S(O)O`, for which the activity, negative = inhibition was 27.3% [at 12.6 µM].

For the molecule `CCOc1ccc(NC(=O)OC(C)C)cc1OCC`, the Potency result was “inactive”.

For the molecule `CNS(=O)(=O)CCc1ccc2[nH]cc(C3CCN(C)CC3)c2c1`, the Potency result is “inactive”.

As to `OCCNCc1ccccc1`, the Potency entry was “inactive”.

With `NCCS`, the Potency entry is “inactive”.

Consider `O=S1(=O)CC(Cl)(Cl)C(Cl)(Cl)C1`, for which the Potency result was “inactive”.

Consider `CCC1CO1` (stereo not given), for which the Potency result was “inactive”.

Turning to `CC(C)(C)NSc1nc2ccccc2s1`, the Potency entry was “inactive”.

In the case of `N#CCC(=O)NN`, the Potency entry is “inactive”.

For `CCCCCCCCCCCCCC(=O)OCC`, the Potency result was “inactive”.

As for `CCCCCCCCCCCCCCCCCCOCCO`, the activity, negative = inhibition was -0.0015% [at 12.6 µM].

Take `Oc1c(Br)cc(Br)c2cccnc12`: the Potency entry is “inactive”.

Consider `CC(C)(c1cc(Br)c(OCCO)c(Br)c1)c1cc(Br)c(OCCO)c(Br)c1`, for which the Potency result is “inactive”.

In the case of `NS(=O)(=O)c1cc2c(cc1Cl)CN(C1CCCCC1)C2=O`, the Potency entry was “inactive”.

As for `CCCC(C)C(=O)OCC` (stereo not given), the Potency result is “inactive”.

Regarding `O=C(OCC(O)CO)c1ccccc1Nc1ccnc2c(C(F)(F)F)cccc12` (stereo not given), the Potency entry is “inactive”.

As to `CCCC(=O)O[C@]1(C(=O)CC)CC[C@H]2[C@@H]3CCC4=CC(=O)CC[C@]4(C)[C@H]3[C@@H](O)C[C@@]21C`, the Potency entry was “inactive”.

Consider `CCC(C)(C)C(=O)O`, for which the Potency entry was “inactive”.

For `CC(=O)[C@H]1CC[C@H]2[C@@H]3C[C@H](C)C4=CC(=O)CC[C@]4(C)[C@H]3[C@@H](O)C[C@]12C`, the Potency result was “inactive”.

With `C[Si](NC1CCCCC1)(NC1CCCCC1)NC1CCCCC1`, the Potency entry was “inactive”.

On to `O=c1c(-c2ccccc2)c1-c1ccccc1`, for which the Potency entry was “inactive”.

As for `CCOC(=O)CC1(C)OCC(C)O1` (stereo not given), the Potency entry is “inactive”.

Turning to `O=C(O)c1snc(Cl)c1Cl`, the Potency result was “inactive”.

As for `COc1ccc(CN(CCN(C)C)c2ncccn2)cc1`, the Potency entry is “inactive”.

`CCCCCc1ccc(N)cc1`: the Potency result was “inactive”.

Consider `C#CCN[C@@H]1CCc2ccccc21`, for which the Potency entry is “inactive”.

Regarding `CCCCCCCCCCCCCCC1CO1` (stereo not given), the Potency result was “inactive”.

For `CCCCCCCCCCCC[N+](C)(C)CC(=O)[O-]`, the Potency result was “inactive”.

On to `Clc1nc(C(Cl)(Cl)Cl)c(Cl)c(Cl)c1Cl`, for which the Potency entry is “inactive”.

Regarding `CCCCCCC/C=C/C=O`, the Potency result was “inactive”.

Consider `C=CC(=O)OCCOC(=O)CCC(=O)O`, for which the Potency entry is “inactive”.

For `Cc1cc(N)c(S(=O)(=O)O)cc1Cl`, the Potency result was “inactive”.

Turning to `CCNS(=O)(=O)c1ccc(C)cc1`, the Potency result is “inactive”.

With `ClC1=C(Cl)C1(Cl)Cl`, the Potency result is “inactive”.

As to `Cc1c(C)c2c(c(C)c1OC(=O)CCC(=O)O)CC[C@@](C)(CCC[C@H](C)CCC[C@H](C)CCCC(C)C)O2`, the Potency entry is “inactive”.

Take `O=C1OC(O)C(C(Cl)Cl)=C1Cl` (stereo not given): the Potency entry was “inactive”.

Take `CCN(CC)c1ccc(C(=C2C=CC(=[N+](CC)CC)C=C2)c2ccc(S(=O)(=O)O)cc2S(=O)(=O)[O-])cc1`: the Potency entry was “inactive”.

For the molecule `CC1(C)CCC(C)(C)c2cc(NC(=O)c3ccc(C(=O)O)cc3)ccc21`, the Potency entry was “inactive”.

Turning to `O=Cc1c2ccccc2c(Cl)c2ccccc12`, the Potency entry was “inactive”.

Regarding `COc1ccc(NS(=O)(=O)c2ccc(N)cc2)nn1`, the Potency entry was “inactive”.
